Assay results as given in PubChem BioAssay (NCI).
About 83,000 compounds went through this panel and 20% of them were active in at least one assay; those are over-represented in the sample as a whole.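 The endpoint reported here, percent growth, reads 100 for growth as untreated, 0 for no net growth and -100 for all cells dead.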 A number with no mark means an inactive call. The source made the active and inactive calls. Rule for the calls: active = growth percent below 10; inactive = the rest.

Assays:
Test in all cases: NCI-60 one-dose screen, 48 h (100 = growth as untreated, 0 = no growth, -100 = all killed)
Conditions in all cases: 10 µM
HT29 colon = tested on: HT29 colon
SNB-75 CNS = tested on: SNB-75 CNS
SNB-19 CNS = tested on: SNB-19 CNS
U251 CNS = tested on: U251 CNS
PC-3 prostate = tested on: PC-3 prostate
SK-MEL-5 melanoma = tested on: SK-MEL-5 melanoma
UACC-62 melanoma = tested on: UACC-62 melanoma
LOX IMVI melanoma = tested on: LOX IMVI melanoma
SK-MEL-28 melanoma = tested on: SK-MEL-28 melanoma
EKVX NSCLC = tested on: EKVX NSCLC
SN12C renal = tested on: SN12C renal
UO-31 renal = tested on: UO-31 renal
TK-10 renal = tested on: TK-10 renal
ACHN renal = tested on: ACHN renal
CAKI-1 renal = tested on: CAKI-1 renal
A498 renal = tested on: A498 renal
CCRF-CEM leukemia = tested on: CCRF-CEM leukemia
MOLT-4 leukemia = tested on: MOLT-4 leukemia
SR leukemia = tested on: SR leukemia

Row | SMILES | growth (HT29 colon) | growth (SNB-75 CNS) | growth (SNB-19 CNS) | growth (U251 CNS) | growth (PC-3 prostate) | growth (SK-MEL-5 melanoma) | growth (UACC-62 melanoma) | growth (LOX IMVI melanoma) | growth (SK-MEL-28 melanoma) | growth (EKVX NSCLC) | growth (SN12C renal) | growth (UO-31 renal) | growth (TK-10 renal) | growth (ACHN renal) | growth (CAKI-1 renal) | growth (A498 renal) | growth (CCRF-CEM leukemia) | growth (MOLT-4 leukemia) | growth (SR leukemia)
1 | Nc1ncnc2[nH]c(=O)[nH]c12 | 105% | 84.6% | 97.5% | 97.8% | 201% | 100% | 92.3% | 95.2% | 107% | 83.2% | 90.9% | 105% | 99.3% | 98.9% | 6.82% (active) | 128% | 125% | 138% | 26.1%
2 | O=C(N/N=C/c1cc2ccccc2c2ccccc12)c1cc(O)c(O)c(O)c1 | 94.8% | 56.4% | 50.6% | 20.3% | 52.3% | 52.9% | 41.5% | 47.2% | 55.6% |  | 69.8% | 39.2% | 69.2% | 47.2% | 43.7% | 106% | 11.3% | 35.6% | 9.56% (active)
3 | C/C(N)=C(\C#N)C(=O)c1ccccc1 | 105% | 93.1% | 107% | 98.2% | 98.2% | 99.5% | 109% | 99.8% | 108% |  | 106% | 86.4% | 106% | 105% | 107% | 91.5% | 102% | 110% | 112%
4 | O=[N+]([O-])c1ccc(Oc2cccnc2)c([N+](=O)[O-])c1 | -4.49% (active) | 87.7% | 106% | 85.7% | 83.1% | 79.1% | 84.5% | 24.1% | 97.6% | 93.9% | 97% | 58.3% | 67.5% | 72.4% | -9.25% (active) | 89.3% | 20.1% | 76.4% | 21.1%
5 | COc1ccc(C2=NN(C(=O)c3ccc(S(C)(=O)=O)cc3)C(c3ccc(OC)c(OC)c3)C2)c(OC)c1 (stereo not given) | 103% | 94% | 99.1% | 106% | 90.9% | 90% | 95.2% | 103% | 112% | 98.7% | 100% | 74.9% | 116% | 102% | 93.1% |  | 103% | 92.2% | 97.2%
6 | Cc1ccc(CC#N)cc1C | 110% | 101% | 94.6% | 89.9% | 164% | 99.3% | 103% | 96.7% | 137% | 87.8% | 105% | 94.4% | 107% | 94.6% | 45.3% | 136% | 128% | 93.9% | 89.3%
7 | Clc1ccc(-c2cn(-c3ccccc3)c(-c3ccccc3)n2)c(Cl)c1 | -100% (active) | -83.3% (active) | 43.7% | -100% (active) | -98.3% (active) | 68.1% | 37% | -76.3% (active) | 6.05% (active) | 50.5% | 12.2% | -66.9% (active) | -82.9% (active) | -100% (active) | -22.8% (active) | -28.3% (active) | 34.8% | 6.15% (active) | -51.6% (active)
8 | O=C(NC(Cc1ccc(O)cc1)C(=O)N=Nc1c(O)[nH]c2ccccc12)c1ccccc1 (stereo not given) | 101% | 96.2% | 96.9% | 97.7% | 98.5% | 92.4% | 88.1% | 89.1% | 109% | 97.3% | 97.6% | 74.9% | 97.7% | 114% | 98.9% | 109% | 89.6% | 92.1% | 92.7%
9 | CCc1ccc2c(c1)N(CCO)C1=C(C(=O)OC1)C2c1cc(OC)c(OC)c(OC)c1 (stereo not given) | -24.2% (active) | 49.3% | 21.7% | 10.9% | 26.9% | -14.5% (active) | 16.2% | 25% | 64.5% | 29.9% | 28.8% | 35.5% | 57.9% | 32.2% | 11.4% | -13.7% (active) | 10.2% | 11.4% | 12%
10 | COc1ccc(-c2nn(-c3cccc(NC(=O)Nc4cccc(C(F)(F)F)c4)c3)cc2-c2ccncc2)cc1Cl | 2.94% (active) | 21.5% | 37.1% | -25.2% (active) | 3.59% (active) | 2.68% (active) | -21.5% (active) | 22.6% | 15.6% |  | 19.7% | -4.03% (active) | 11.8% | 17.5% | 1.63% (active) | 0.293% (active) | 2.2% (active) | 2.54% (active) | 4.34% (active)
11 | COc1cc(/C=N/NC(=O)c2ccccc2Nc2cccc(C(F)(F)F)c2)cc(OC)c1OC | 8.62% (active) | 4.15% (active) | 61.4% | -32.1% (active) | -35.3% (active) | 29.2% | 10.3% | 11.9% | 39.3% | 53.5% | 57.4% | 41.4% | -18.2% (active) | 2.47% (active) | 29.2% | -13.2% (active) |  | 28.3% | -4.43% (active)
12 | O=C1OCC2=C1C(c1cccc(Br)c1)c1cc3c(cc1N2CCO)CCC3 (stereo not given) | -12.1% (active) | 37.5% | 28.8% | 5.68% (active) | 22.4% | -12.6% (active) | 20.2% | 15.5% | 62% | 47.7% | 21.2% | 33.9% | 62.6% | 20.9% | 20.8% | -11.2% (active) | 8.55% (active) | 14.1% | 28.5%
13 | CCOC(=O)C(NC(=O)C(Cl)Cl)C(O)c1ccccc1 (stereo not given) | 107% | 91.3% | 101% | 101% | -0.104% (active) | 91.4% | 94.2% | 99.9% | 144% | 109% | 98.8% | 97.6% | 104% | 107% |  | 99.2% | 150% | 98.3% | 107%
14 | COc1ccc2c(c1)N(CCO)C1=C(C(=O)OC1)C2c1ccc(OC)c(OC)c1 (stereo not given) | 9.84% (active) | 16.2% | 53.2% | 34.5% | 38% | 16.9% | 27.3% | 38.2% | 61.6% | 67% | 60.8% | 60.9% | 59.3% | 43.7% | 52.3% | 14.9% |  | 43.4% | 21%
15 | O=C1OCC2=C1C(c1ccc(Cl)c(Cl)c1)c1cc3c(cc1N2CCO)OCCO3 (stereo not given) | 2.95% (active) | 30.3% | 33.1% | 18.2% | 19.1% | 29.9% | 22.5% | 44.3% | 53% | 42.3% | 41.7% | 22% | 57% | 46.2% | 34.1% | -5.46% (active) | 7.16% (active) | 19.9% | 27.9%
16 | COc1cc2nc(Nc3cccc(NC(C)=O)c3)nc(N)c2cc1OC | 111% | 85% | 103% | 94.7% | 60% | 95.5% | 91.7% | 86.7% | 90.3% | 133% | 95.5% | 78.4% | 150% | 102% | 127% | 95% | -71.1% (active) | -89.5% (active) | 107%
17 | COc1cccc(C2C3=C(COC3=O)N(CCO)c3cc(OC)ccc32)c1 (stereo not given) | -8.66% (active) | 27.2% | 33.3% | 12.7% | 26.9% | -3.6% (active) | 14.6% | 23.9% | 56.1% | 40.5% | 27% | 50.4% | 51.8% | 31.9% | 36.7% | -6.88% (active) | 15% | 19% | 22.3%
18 | CCc1ccc2c(c1)N(CCO)C1=C(C(=O)OC1)C2c1ccccc1 (stereo not given) | 86.3% | 88% | 104% | 45.4% | 93.5% | 87.3% | 70.6% | 94.5% | 90.9% | 104% | 105% | 88.9% | 91.8% | 88.6% | 101% | 73.4% | 91.9% | 83% | 63.6%
